HCV inhibitor: inhibitors of hepatitis C virus infection | Huh7.5.1 HCVcc-Cre infection, luciferase reporter, 44 h | Potency, µM (series often up to 41.8 µM), for inactives: at the top dose activity change, negative = inhibition, hits mostly inhibitors | hit rate 3.4% among 340,000 | AID 651820; active means well fitted inhibition curve with a large enough effect; inconclusive means small, poorly fitted or top-dose-only effect, or another doubt; inactive means no such curve, though single readings can be large or run the other way; further: potency means the concentration at half of the fitted maximal effect
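A cell-based infection assay in which seeded cells (1,000 per well) receive test compound after 4 h, are inoculated with HCVcc-Cre at approximately 0.5 moi, and are incubated 44 h before luminescence detection.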
FMDV inh: blocks foot and mouth disease virus | hit rate 1.2% among 410,000 | AID 1159524 | Potency, µM (highest dose often 57.9 µM), without a hit: at the highest dose activity change, negative = inhibition, hits mostly inhibitors | FMDV antiviral cell-based qHTS; calls by dose curve; tested in HEK293T cells; further: read-out not given here; potency means the concentration at half of the fitted maximal effect; nearly all actives have a fitted effect of over 45% in size
VACV mCherry inh: inhibitors of vaccinia virus infection (mCherry reporter signal) | Potency, µM (highest dose often 36.5 µM), for inactives: at the highest dose activity change, negative = inhibition, actives largely listed as inhibitors | hit rate 0.63% among 310,000 | Vaccinia virus mCherry reporter infection, fluorescence; calls by dose curve; tested in A549 cells; further: potency means the concentration at half of the fitted maximal effect; nearly all actives have a fitted effect of over 35% in size
HCMV inh: inhibitors of human cytomegalovirus; HFF cells, HCMV-luciferase reporter, 72 h; stronger effect = lower value; hit rate 4.5% among 410,000; AID 1259415; activity change, negative = inhibition, % at 57.5 µM; in the data active means activity change below about -60%; inconclusive means no clear call, values can overlap the other calls; inactive means above about -39%
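Human foreskin fibroblasts infected with luciferase-reporter HCMV at MOI 1 PFU/cell, compounds at two doses. Luciferase measured 72 h post infection; normalized to buffer-only basal and Salinomycin (10uM) controls.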
Vaccinia Venus: vaccinia inhibition (Venus reporter); Vaccinia virus Venus reporter expression, fluorescence; Potency, µM (top dose mostly 36.5 µM), for the others: at the highest dose activity change, negative = inhibition, actives largely listed as inhibitors; hit rate 0.46% among 330,000; calls by dose curve; tested in A549 cells; further: potency means the concentration at half of the fitted maximal effect; nearly all actives have a fitted effect of over 30% in size
Starred values were filed as active, the others as inactive; i = inactive; ? = inconclusive; . = no result given; [ ] = another dose, or the depositor's remark. An excerpt weighted towards active compounds, which were near 7.3% of everything screened. On the % scale 0 is the no-effect control and ±100 the full control effect.

SMILES | HCV inhibitor | FMDV inh | VACV mCherry inh | HCMV inh | Vaccinia Venus
COc1ccc(CCNc2ncnc3cc(OC)c(OC)cc23)cc1OC | 10µM* | 20µM* | i | -21 | -21%
Nc1ccc(N2CCCC2)c(S(=O)(=O)Nc2cccc(C(F)(F)F)c2)c1 | ? | 22% | -1% | -69* | -6%
CCc1ccc(Cn2c(CNS(=O)(=O)c3ccc4c(c3)CCCC4)nc3cccnc32)cc1 | . | 65% | -13% | 11 | -10%
COC(=O)C1=C(c2ccc(OCc3ccccc3)cc2)C[C@@H]2CC[C@H]1N2C(=O)NCc1cccc(OC)c1 | 6.3µM* | -6% | ? | -67* | ?
COC(=O)C[C@H]1CC[C@@H](NC(=O)Nc2c(C)noc2C)[C@@H](CO)O1 | . | -11% | -2% | -65* | 29%
Cc1cc(N2CCCC(C(=O)Nc3cccc4ccccc34)C2)n2ncnc2n1 (configuration not stated) | ? | ? | -13% | -69* | -6%
Cc1csc(NC(=O)c2ccco2)n1 | 1% | 21% | -8% | -84* | -3%
Cc1cc(C(=O)CSc2ccc(Cl)cc2)cc(C)c1OC(=S)N(C)C | 10µM* | 14% | . | -18 | ?
Clc1ccc(-n2nnnc2Sc2ncnc3sccc23)cc1 | ? | 40µM* | . | -81* | -27%
Cc1ccc(Cl)cc1Nc1nc2ccccc2c2nncn12 | . | -20% | -15% | -13 | -5%
COc1ccc(C2CC(=O)Nc3c2c(=O)[nH]c2nc4ccccc4n32)cc1 (configuration not stated) | . | -20% | 16% | 14 | 19%
CC(C)NC(=O)[C@@H]1C[C@@H](Sc2nc3ccccc3[nH]2)CN1C1Cc2ccccc2C1 | . | 1% | ? | . | -25%
COc1ccc(-c2nc3c(c(=O)n(C)c(=O)n3C)n2CC2CC(c3ccccc3)=NO2)cc1OC (configuration not stated) | 5.6µM* | 0% | . | 4 | ?
CCc1cccc(C)c1NC(=O)COC(=O)C1CCN(S(=O)(=O)c2ccccc2)CC1 | -5%[8.37 µM] | -16% | -1% | 3 | -16%
CSc1nnc(-c2ccccc2)o1 | 19% | 61% | -38% | -1 | -16%
Cc1cccc(N=C2Sc3nc4c(C)c(C)ccc4cc3CN2CCN2CCOCC2)c1 | 13µM* | -29% | -11% | -7 | ?
COc1ccc(-c2cc(-c3cc(C)ccc3O)[nH]n2)cc1 | 3.5µM* | 14% | 8.9µM* | -35 | ?
O=C1CCN(C(=O)c2cccs2)c2ccccc21 | 2% | 15% | i | -15 | -9%
O=C(c1ccc(F)cc1)c1cn(Cc2ccccc2)c2cc3c(cc2c1=O)OCO3 | . | -18% | -8% | -38 | 0%
COc1ccccc1Cc1nc2ccccc2nc1SCC(=O)NCc1ccccc1Cl | . | 7% | -2% | 11 | -25%
COc1ccc(N(CC(O)Cn2c3ccccc3c3ccccc32)S(=O)(=O)c2ccccc2)cc1 (configuration not stated) | ? | ? | . | -78* | ?
CCc1ccc(-c2cc(C)no2)cc1S(=O)(=O)N1CCCN(Cc2ccc(F)cc2)C1 | 10µM* | 3% | . | 0 | .
CCOc1cc(C2CC(=O)Nc3c2c(=O)nc(SCc2cccc(Cl)c2)n3C)ccc1O (configuration not stated) | . | 0% | -12% | 5 | -9%
COc1ccccc1C(O)c1nccn1Cc1ccccc1 (configuration not stated) | . | . | -9% | . | -22%
Cn1c(=O)c2cc(NC(=O)Cc3ccccc3F)ccc2n1-c1ccc(C(C)(C)C)cc1 | . | -6% | i | -31 | -13%
CCOc1ccccc1C(=O)Nc1nnc(COC)s1 | 7.1µM* | 19% | -2% | 6 | -5%
CC1CCCCN1S(=O)(=O)c1cc2c3c(c1)CC(=O)N3CCC2 (configuration not stated) | . | -9% | -6% | -16 | -6%
O=C(NCc1ccco1)c1cc(-c2ccccc2)c(N2CCOCC2)s1 | 8.9µM* | -24% | ? | 4 | -26%
FC(F)(F)c1cccc(N2CCN(c3ncnc4c3nc3n4CCCC3)CC2)c1 | . | 20µM* | -28%[7.34 µM] | -73* | -23%[7.34 µM]
Cc1ccc(C2CC(=O)n3nc(-c4ccc(Cl)cc4)nc3S2)cc1 (configuration not stated) | . | -12% | -1% | -5 | -6%

Bioassay records as filed in PubChem BioAssay.
